Compound activity from PubChem.
This is a sample that favours compounds with a hit; in the whole collection about 18% have one here.
Six1-Eya2 inh = blocks human Six1 binding to Eya2. 0.56% of 360,000 active. activity change, % (test concentration not listed). AID 651725. AlphaScreen GST-Six1/His-Eya2 binding, biochemical; stronger effect = lower value; in the data active = activity change below about -65%; inconclusive = mostly about -30% to -63%
Target sequence (O00167 whole entry, looked up): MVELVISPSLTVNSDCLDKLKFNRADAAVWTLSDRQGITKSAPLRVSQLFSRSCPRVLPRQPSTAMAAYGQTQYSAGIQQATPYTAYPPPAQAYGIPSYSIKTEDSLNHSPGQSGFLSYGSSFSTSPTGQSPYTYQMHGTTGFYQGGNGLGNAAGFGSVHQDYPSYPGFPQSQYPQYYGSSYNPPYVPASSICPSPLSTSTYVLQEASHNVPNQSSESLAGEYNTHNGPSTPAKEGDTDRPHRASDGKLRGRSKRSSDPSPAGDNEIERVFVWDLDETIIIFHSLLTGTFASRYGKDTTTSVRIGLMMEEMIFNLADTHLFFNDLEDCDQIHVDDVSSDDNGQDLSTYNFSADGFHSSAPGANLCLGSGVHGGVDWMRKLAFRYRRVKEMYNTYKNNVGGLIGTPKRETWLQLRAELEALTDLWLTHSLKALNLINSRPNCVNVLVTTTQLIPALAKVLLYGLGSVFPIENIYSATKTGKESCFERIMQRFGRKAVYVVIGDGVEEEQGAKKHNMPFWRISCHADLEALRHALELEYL
Target sequence (Q15475 whole entry, looked up): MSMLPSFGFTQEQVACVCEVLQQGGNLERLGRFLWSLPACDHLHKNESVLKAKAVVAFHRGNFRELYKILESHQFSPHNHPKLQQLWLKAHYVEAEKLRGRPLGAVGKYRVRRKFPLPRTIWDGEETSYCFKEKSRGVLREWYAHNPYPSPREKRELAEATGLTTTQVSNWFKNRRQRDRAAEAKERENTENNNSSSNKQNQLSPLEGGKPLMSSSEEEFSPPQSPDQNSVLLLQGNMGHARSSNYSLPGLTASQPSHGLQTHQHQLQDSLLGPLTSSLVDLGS
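Six1/Eya2 binding was read as AlphaScreen signal after compounds were pinned into GST-Six1 plus His-tagged Eya2 (5X stock 250/500 nM) in pH 8.0 Tris/NaCl/TCEP buffer, beads added, then incubated 1 h, 37 C, dark.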
DT40 TDP1 CPT = growth inhibition of DT40 Tdp1-/-;hTDP1 cells with camptothecin (screen for TDP1 inhibitors) | chicken DT40 Tdp1-/-;hTDP1 cells + 20 nM CPT, ATP luminescence, 48 h | Potency, µM (highest dose often 46.2 µM), for the others: at the top dose activity change, negative = growth inhibition, most hits filed as inhibitors | 12% of 420,000 active | AID 686979; also: potency is read from the fitted curve at half-maximal effect; nearly all actives have a fitted effect of over 55% in size
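Cell growth measured by CellTiter-Glo luminescence after a minimum 48 h, 37 C compound exposure with 20 nM CPT in Tdp1-knockout DT40 cells stably expressing hTDP1, seeded 400/well; qHTS titration format.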
DT40 TDP1 no CPT = qHTS for Inhibitors of human tyrosyl-DNA phosphodiesterase 1 (TDP1): qHTS in cells in absence of CPT | AID 686978, 2013 | Potency, µM (titrated, usually from 46.2 µM), without a hit: top-dose activity change, negative = growth inhibition, hits mostly inhibitors | 15% of 420,000 active | DT40 Tdp1-/- hTDP1 cells, no CPT, ATP luminescence, 48 h; also: potency is read from the fitted curve at half-maximal effect; nearly all actives have a fitted effect of over 55% in size
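Seeded 400 DT40-hTDP1 cells/well (vehicle DMSO, no 20 nM CPT); pinned compounds; ≥48 hr at 37 °C; CellTiter-Glo luminescence as viability measure.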
TDP1 block = TDP1 (human) enzyme inhibition | Q9NUW8 | recombinant TDP1, AlphaScreen DNA substrate cleavage | Potency, µM (doses to about 130 µM), without a hit: top-dose activity change, negative = inhibition, hits mostly inhibitors | 0.28% of 350,000 active | AID 485290; also: potency is read from the fitted curve at half-maximal effect; nearly all actives have a fitted effect of over 40% in size
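Signal: AlphaScreen proximity between streptavidin donor and anti-FITC acceptor beads on intact substrate. Reaction: Tdp1 1 nM, substrate 15 nM final, 5 min RT after 15 min compound preincubation.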
CtBP-E1A blk = CtBP/E1A binding inhibition. AID 651724. activity change, % (concentration not given with the values). AlphaScreen GST-E1A/His-CtBP binding, 1536-well; stronger effect = lower value. 0.49% of 340,000 active; in the data active = activity change below about -65%; inconclusive = mostly about -30% to -63%
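AlphaScreen with 125 nM GST-E1A and 125 nM His-CtBP (5X stocks) in Tris pH 8.0, 300 mM NaCl, BSA, Tween 20, TCEP. Compounds preincubated 2 h at 37 deg C, then glutathione donor/nickel acceptor beads added for 1 h at 37 deg C in dark.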
IL-1B inflam inh = inflammasome signaling inhibition, IL-1 beta readout; THP-1 LPS/ATP IL-1B secretion, AlphaLISA, 16 h; stronger effect = lower value; activity change, % at 57.5 µM; 4.7% of 360,000 active; AID 743279; in the data active = activity change below about -50%; inconclusive = mostly about -30% to -49%
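Secreted IL-1B measured by AlphaLISA bead assay after 16 h compound exposure of THP-1 cells; compounds (final up to 57.5 uM) added 1 h before LPS (250 ng/mL) and ATP (1.25 mM) stimulation; lower signal means less secretion.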
* hit, by the source's call; ? = inconclusive; . = no result given; ! = a repeat was not active; [ ] = another dose, or the depositor's remark. Unless noted, calls follow the shape of the dose curve; as a rule, active = well fitted curve in the direction sought with a large enough effect; inconclusive = small, poorly fitted or top-dose-only effect, or another doubt; inactive = no such curve, though single readings can be large; an effect the other way counts as inactive or inconclusive. % is scaled to controls: 0 for no effect and ±100 for the full control effect.

SMILES	Six1-Eya2 inh	DT40 TDP1 CPT	DT40 TDP1 no CPT	TDP1 block	CtBP-E1A blk	IL-1B inflam inh
COc1cccc(OCCOc2c(OC)cccc2OC)c1	58	-27%	?	-9%	23	-60*
CCCOc1ccc(F)cc1-c1cc(C(=O)NCc2cccs2)[nH]n1	-13	23µM*	7.3µM*	.	-4	?
COCCOC(=O)c1ccc(NC(=O)COc2ccc([N+](=O)[O-])cc2)cc1	-1	-28%	?	0%	1	9
CCNC(=S)N1CCN=C1Nc1nc(C)cc(C)n1	3	19%	23%	-3%	4	-8
Cc1cc(C)n(-c2cccc(CN3CCC(CO)(Cc4ccccc4)CC3)c2)n1	-5	?	23µM*	3%	7	-71*
Cc1cccc(-n2ncc3c(Nc4ccc(C)c(Cl)c4)ncnc32)c1	.	18µM*	18µM*	0%	.	.
CCC(=O)N1CCc2cc(S(=O)(=O)N(C)c3ccc(Br)cc3)ccc21	-1	-12%	?	.	-4	-4
Cc1ccc2c(c1)N(C(=O)CCC(=O)NC1CCN(Cc3ccccc3)CC1)CC(C)O2 (stereo not drawn)	1	21µM*	?	.	0	-6
Cc1c(C(=O)O)c(O)cc2c1C(=O)c1c(O)c([C@H]3O[C@H](CO)[C@@H](O)[C@H](O)[C@H]3O)c(O)c(O)c1C2=O	.	8.9µM*	?	0.71µM*!	.	.
C=CCn1c(Cc2cccc3ccccc23)n[nH]c1=S	3	21µM*	?	3%	3	84
CC(=O)NC12CC3CC(C1)CC(C(=O)NCC(=O)Nc1c(C)cc(C)cc1C)(C3)C2	6	-47%	10%	1%	-24	0
CC(C)(C)c1ccc(-c2c(C#N)c(N)nc3c2CCCC3)s1	4	?	-30%	1%	-6	14
O=C(Nc1ccccn1)c1ccc(S(=O)(=O)N2CCCCC2)cc1	0	?	?	.	0	-2
CCOc1cc(/C=C2\C(=O)ON=C2c2ccccc2)ccc1OC	1	23µM*	18µM*	.	3	-94*
CC(=O)c1cc(F)c(N2CCN(C(=O)Cc3ccccc3)CC2)cc1C	6	15µM*	15µM*	-4%	-1	-13
Cc1ccc(S(=O)(=O)N2CCN(C(=O)CCc3nc4ccccc4c(=O)[nH]3)CC2)c(C)c1	0	?	?	-5%[0.505 µM]	-3	?
O=C(CCCn1c(=O)c2cccn2c2ccccc21)NCc1ccccc1Br	.	?	16µM*	3%	.	.
CCOc1ccc(C(=O)COC(=O)c2cc([N+](=O)[O-])ccc2N2CCOCC2)cc1	-19	?	?	-2%[0.505 µM]	-12	47
O=C1C2C3c4ccccc4C(c4ccccc43)[C@@H]2C(=O)N1c1ccccn1 (stereo partly drawn)	-26	?	21µM*	1%	1	10
Cc1ccc(C)c(S(=O)(=O)N2CCN(C(C)C(=O)Nc3ccccc3-c3ccccc3)CC2)c1 (stereo not drawn)	-4	?	16µM*	0%	7	0
COc1ccccc1N1CCN(c2ncnc3onc(C)c23)CC1	.	?	15µM*	4%	.	.
NNc1nc2c(-c3ccc(Cl)cc3)nnn2c2ccccc12	3	10µM*	?	6%	-7	2
Cc1ccccc1N1CCN(C(=O)[C@@H]2CCCN2C2=NS(=O)(=O)c3ccccc32)CC1	4	?	-17%	2%	-16	0
CCOC(=O)c1cc(S(=O)(=O)Nc2cccc(OC)c2)cn1C	0	21µM*	?	5%	-4	10
CCOc1ccc(OCC)c(NC(=O)CN2CCN(CC(=O)NC(C)C)CC2)c1	3	15µM*	?	6%	.	1
SMILES	Six1-Eya2 inh	DT40 TDP1 CPT	DT40 TDP1 no CPT	TDP1 block	CtBP-E1A blk	IL-1B inflam inh
CCc1nc2c(OCc3c(C)noc3C)cccn2c1N(C)C(=O)c1ccccc1F	0	-12%	-13%	.	4	74
Cn1cc(/C=N/NC(=O)c2ccccc2O)c2ccccc21	6	?	?	4%	.	-12
COc1ccc(C2/C=C\CC(NS(=O)(=O)c3ccc(C)cc3)CC(=O)N2Cc2ccccc2F)cc1 (stereo not drawn)	-3	23µM*	?	2%[56.1 µM]	-3	-22
c1coc(-c2nnc(-c3cccs3)o2)c1	0	-7%	-8%	-2%	-2	0
Cc1ccc(Cc2c(-c3ccco3)nc3c4ccccc4ccn23)cc1	?	18µM*	15µM*	.	?	-6
COc1cccc(OC)c1OCCNCC1CSc2ccccc2O1 (stereo not drawn)	-1	21µM*	10µM*	10%[56.1 µM]	-2	-4
CC(C)CC1C(=O)N(Cc2cn(CC3CCCCC3)nn2)CCS(=O)(=O)N1Cc1ccc(-c2ccncc2)cc1 (stereo not drawn)	6	?	15µM*	.	-1	-16
Cc1cc(C(=O)N(Cc2nnc(-c3ccc(Cl)cc3)o2)C(C)C)c2ccccc2n1	2	?	15µM*	3%	-12	0
CCN(CC)S(=O)(=O)c1cc(NC(=O)CNc2cccc(S(=O)(=O)N3CCOCC3)c2)ccc1C	6	5.2µM*	2.1µM*	-8%[0.505 µM]	0	-10
Cn1c(SCc2ccc(Br)cc2)nc2c(c1=O)SCC2	?	18µM*	16µM*	5%	6	14
COc1cc(/C=C/c2ccnc3ccccc23)ccc1N(C)C	.	2µM*	2.2µM*	.	.	.
Cc1cccc(-c2c3c(=O)n(C)c(=O)n(C)c3c3c(C)nc4ccccc4n23)c1	.	?	6.5µM*	2%	.	.
CCOc1cc(/C=C2/C(=O)ON=C2C)ccc1OCc1ccccc1	10	-4%	?	-6%	4	-20
CCCC(=O)NC(=S)Nc1sc2c(c1C(N)=O)CCC2	-12	-8%	-1%	1%	-14	-8
O=C(COC(=O)c1ccccn1)NCc1cccc(Cl)c1	-8	-1%	-23%	-5%	3	12
COC(=O)C1CCN(C(=O)c2sc3nc(-c4ccccc4)cn3c2C)CC1	-1	-13%	-23%	.	6	29
CC(C)OC(=O)c1cccnc1N1CCN(c2cccc(Cl)c2)CC1	0	?	16µM*	-3%	.	19
CSc1ccccc1C(=O)N1CCN(c2cccc(Cl)c2)CC1	-19	?	?	3%	29	-7
